Data on 29 compounds can be found in PubChem BioAssay.

Calls of active or inactive are those of the source.

A short description of the first test: resazurin metabolic signal in HepG2 cells – cell-based, resazurin fluorescence, 24 h, PK04 Diversity Set, profiling panel (AID 1172). Also: test concentration not given here. Conditions: HepG2 viability, higher = more signal.
`N#Cc1ccc(NN2C(C(O)C3CC=CCC3)C=CC3C(=O)N(c4ccccc4)C(=O)C32)cc1` (centres undefined) displayed a z-score of -1.3.

On to `O=C(NCC(O)CO)C1N=C(c2ccc(OCCCO)cc2)N(c2ccccc2)O1` (centres undefined), for which the z-score is -0.664.

As to `CCCC[C@H]1OB(O)C[C@H]2C1=C(COc1ccccc1)C[C@H]1C(=O)C=CC(=O)[C@H]12`, the z-score is -0.149.

Take `COCCn1c(C(=O)N(C)C)cc2c1C[C@H]1CN(C(=O)c3ccccc3)[C@@](Cc3ccc(OC)cc3)(C(=O)OC)[C@@H]21`: the z-score is -0.17.

The next test can be described thus: budding yeast growth changes without added modifier – OD600, strain BY4716, 24 h, basal condition, primary screen (AID 1173). Conditions: S. cerevisiae BY4716 growth, OD600, 24 h; higher = more signal, called active from +8 up or from −8 down.
Take `CC(C)(C)N1CC=CC23O[C@@H]4/C=C\CCCOC(=O)C4[C@H]2C(=O)N(CCCCCO)[C@@H]3C1=O` (some centres undefined): the z-score was 0.309 (inactive).

For the compound `COCCCNC(=O)[C@@]1(CCS(=O)(=O)c2ccccc2)COC(c2ccc(OCCCO)cc2)=N1`, the z-score was -0.25 (inactive).

For the compound `O=C1NC(=O)C2C1C=CC(C(O)c1ccc(B(O)O)cc1)N2Nc1ccc(Cl)cc1Cl` (centres undefined), the z-score was -7.76 (inactive).

On to `CCOc1cc(C(O)C2C=CC3C(=O)N(c4ccccc4)C(=O)C3N2Nc2ccccc2F)ccc1O` (centres undefined), for which the z-score was -3.57 (inactive).

In the case of `O=C1OCCC=C[C@H]2OC34C=CCN(c5ccc6ccccc6c5)C(=O)[C@H]3N(CCO)C(=O)[C@@H]4C12` (some centres undefined), the z-score is -0.783 (inactive).

For the compound `CN(C)CCCNC(=O)[C@@]1(Cc2ccccc2I)c2ccccc2C(=O)N(C2CCCCC2)[C@H]1c1ccc(CO)cc1`, the z-score is -8.03 (active).

`COc1ccc(C#Cc2ccc3c(c2)[C@]2(C(=O)N3)[C@H](C(=O)O)[C@H]3C(=O)O[C@H](c4ccccc4)[C@H](c4ccccc4)N3[C@@H]2c2ccccc2OCCO)cc1`: the z-score is 0.0196 (inactive).

For `COCCOC(=O)N1C(=O)[C@@]2(c3cc(C#CC4(O)CCCCCC4)ccc31)[C@H](c1ccc(O)cc1)N1[C@H](c3ccccc3)[C@H](c3ccccc3)OC(=O)[C@H]1[C@@H]2C(=O)N1CCCCCCC1`, the z-score was -0.525 (inactive).

Regarding `[N-]=[N+]=Nc1ccccc1[C@@H]1OC(c2ccc(OCCCO)cc2)=N[C@]1(Cc1ccccc1)C(=O)NCCN1CCOCC1`, the z-score was -2.57 (inactive).

As for `CCCCC(O)C1C=CC2C(=O)N(c3ccccc3)C(=O)C2N1Nc1ccccc1` (centres undefined), the z-score is -1.67 (inactive).

In the case of `CC=CC(O)C1C=CC2C(=O)NC(=O)C2N1Nc1ccc(Cl)cc1Cl` (centres undefined), the z-score is -11.4 (active).

For `COC(=O)[C@H](Cc1ccccc1)N1CC2=CCCC=C[C@@H]2[C@H]1[C@H](O)Cc1ccccc1`, the z-score was -1.7 (inactive).

With `Cc1ccc(S[C@]2(C(=O)NC(C)C)CC(=O)N(C3CCCCC3)[C@@H]2c2ccc(CO)cc2I)cc1`, the z-score was 0.27 (inactive).

Take `CCCNC(=O)[C@@]1(c2ccc([N+](=O)[O-])cc2)CC(=O)N(C(C)C)[C@@H]1c1ccc(CO)cc1`: the z-score was -0.324 (inactive).

As to `COC(=O)[C@@]1(Cc2ccc(OC)cc2)[C@H]2c3cc(C(=O)N(C)C)[nH]c3C[C@H]2CN1C(=O)c1ccccc1`, the z-score is 0.304 (inactive).

Turning to `O=C1N(CCS(=O)(=O)c2ccccc2)c2ccccc2C[C@]12N=C(c1ccc(OCCCO)cc1)O[C@@H]2c1ccccc1`, the z-score was 0.376 (inactive).

As to `CC1=C([C@H](O)CCc2ccccc2)[C@H](CO)n2c(=O)n(-c3ccccc3)c(=O)n2C1`, the z-score is -2.79 (inactive).

As for `O=C1O[C@H](Cc2ccccc2)[C@@H]2[C@H]3C=CCCC=C3CN2[C@H]1Cc1ccc(O)cc1`, the z-score is -2.92 (inactive).

For `CN(C)c1ccc(C(O)C2C=CC3C(=O)N(Cc4ccccc4)C(=O)C3N2n2cnnc2)cc1` (centres undefined), the z-score was -0.116 (inactive).

For the compound `COC(=O)[C@@]1(Cc2ccc(F)cc2)[C@H]2c3cc(C(=O)N(C)C)n(CCc4ccc(O)c(O)c4)c3C[C@H]2CN1C(=O)c1ccccc1`, the z-score is 0.634 (inactive).

As to `CCCC[C@H]1C[C@@H]1[C@@H]1N(C(C)=O)[C@H](c2cccc(OC)c2)CC12CC2`, the z-score is -6.41 (inactive).

As for `CC(=O)OCC1C2CC[C@H]3C(OCc4ccc(F)cc4C(F)(F)F)OC[C@]4(C)[C@H]3C2=C(CN4C(=O)OC(C)(C)C)[C@H](C)C1COC(C)=O` (some centres undefined), the z-score is 1.69 (inactive).

Consider `COc1ccccc1CN1C(=O)c2ccccc2[C@](Cc2ccccc2I)(C(=O)NCC(C)C)[C@@H]1c1ccc(CO)cc1`, for which the z-score is -0.441 (inactive).

Turning to `C[N+](C)(C)CCCC[C@@H]1NC(=O)[C@@H]2C[C@H](C(=O)NCc3ccc(F)cc3)[C@H](c3ccc(O)cc3)N2C1=O`, the z-score was 0.628 (inactive).

With `CN1C(=O)C2C(C1=O)C1C=C(CCCO)C2C(C2CC2)N1Cc1cccc(OC(F)(F)F)c1` (centres undefined), the z-score is -1.13 (inactive).
